Results taken from PubChem BioAssay AID651551 (Sanford-Burnham Center for Chemical Genomics, 2012).

Each compound was assayed against PEG-3 (UniProt Q6IN02) (assay: GAPDH versus PEG-3 reporter suppression – cell-based, luminescence, counter-screen for PEG-3 promoter inhibitor project, SAR follow-up (AID 651551)). Details: HeLa PEG-Prom / GAPDH luciferase reporter, 6 or 24 h, run 3, 24 h; at 99 µM (top of the series).
`CCn1cc(C(=O)NCc2ccco2)c(=O)c2cc(S(=O)(=O)N3CCCC3)ccc21` gave an inhibition % (higher = more inhibition) of 46.7%. `CCCn1nc(C(=O)Nc2nc3ccccc3s2)c2ccccc2c1=O` gave an inhibition % (higher = more inhibition) of 16.5%. With `COc1ccc(Cl)cc1Nc1nc(-c2sc(NC(=O)c3ccccc3)nc2C)cs1` the inhibition % (higher = more inhibition) was 60.5%. `Cc1cc(NC(=O)c2cccc(C)c2C)n(-c2nc3ccccc3[nH]2)n1` gave an inhibition % (higher = more inhibition) of 3.97%. `COc1ccc(-n2nc(C(=O)NCC(=O)Nc3cccc(OC)c3)c3ccccc3c2=O)cc1` was tested, and the inhibition % (higher = more inhibition) was 8.99%. `O=C(Nc1nc2ccccc2s1)c1nn(-c2ccccc2)c(=O)c2ccccc12` gave an inhibition % (higher = more inhibition) of -21.2%. `Cc1cc(NC(=O)c2ccccc2)n(-c2nc3ccccc3[nH]2)n1` showed an inhibition % (higher = more inhibition) of 79.1%. `COc1ccc(-n2nc(C(=O)NCC(=O)Nc3ccc(OC)c(OC)c3)c3ccccc3c2=O)cc1` gave an inhibition % (higher = more inhibition) of 34.1%. In the case of `Cc1nc(NC(=O)c2ccccc2)sc1-c1csc(Nc2cccc(Cl)c2C)n1`, the inhibition % (higher = more inhibition) is reported as -61.4%. With `O=C(Nc1nc(-c2ccccc2)cs1)c1nn(-c2ccccc2)c(=O)c2ccccc12` the inhibition % (higher = more inhibition) was 11.5%. Work on `COc1ccccc1Nc1nc(-c2sc(NC(=O)c3ccco3)nc2C)cs1` yielded an inhibition % (higher = more inhibition) of 21.6%. `Cc1cc(NC(=O)c2ccccc2)n(-c2nc3ccccc3n2C)n1` gave an inhibition % (higher = more inhibition) of 3.97%. `COCCCNC(=O)c1ccc(Cn2c(=O)c3ccccc3n(Cc3ccccc3C#N)c2=O)cc1` was tested, and the inhibition % (higher = more inhibition) was 73.4%. `Cc1ccc(Cl)cc1Nc1nc(-c2sc(NC(=O)c3ccco3)nc2C)cs1` gave an inhibition % (higher = more inhibition) of -26.2%. `Cc1cc(NC(=O)c2ccccc2C)n(-c2nc3ccccc3[nH]2)n1` gave an inhibition % (higher = more inhibition) of 38%. Compound `Cc1nc(NC(=O)c2ccccc2)sc1-c1csc(Nc2ccccc2)n1` has an inhibition % (higher = more inhibition) of 76.8%. `Cc1cc(NC(=O)c2ccccc2C(F)(F)F)n(-c2nc3ccccc3[nH]2)n1` showed an inhibition % (higher = more inhibition) of 94.1%. For `CCn1nc(C(=O)Nc2nc(-c3ccccn3)cs2)c2ccccc2c1=O`, the inhibition % (higher = more inhibition) was 39.1%. `Cc1nc(NC(=O)c2ccccc2)sc1-c1csc(Nc2ccccc2Cl)n1` gave an inhibition % (higher = more inhibition) of -104%. `CCCn1nc(C(=O)Nc2nc(-c3ccncc3)cs2)c2ccccc2c1=O` was tested, and the inhibition % (higher = more inhibition) was 44.6%. For `COc1ccc(-n2nc(C(=O)NCC(=O)Nc3cc(OC)c(OC)c(OC)c3)c3ccccc3c2=O)cc1OC`, the inhibition % (higher = more inhibition) was 34.1%. With `O=C(Nc1nccs1)c1nn(-c2ccccc2)c(=O)c2ccccc12` the inhibition % (higher = more inhibition) was 29.1%. `CCCn1nc(C(=O)Nc2nc(-c3ccccn3)cs2)c2ccccc2c1=O` was tested, and the inhibition % (higher = more inhibition) was 40.8%.
